According to PubChem BioAssay AID1159580 (chemical genetic matrix, 2015):
Several values for one entry are separate records, joined by “and”; a condition that tells them apart may be missing. Equal entries are not always repeated. In all, about 5,500 compounds went through this assay and about 2,000 (36%) were called active. About 18% were inconclusive and are not listed. No stated cut-off is given here; in the data, active means normalized growth mostly below about 0.91 (no sharp cut-off); inconclusive means no clear call, values can overlap the other calls; inactive means mostly above about 0.92. The list shows a part of the results.

Experiment: chemical genetic growth profiling, strain panel (AID 1159580);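 further: tested at 20 µM; growth read once vehicle control cultures reached saturation at 30 °C; 1 = growth at the plate median or of vehicle wells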
Conditions: S. cerevisiae deletion strains, growth OD

Measured: normalized growth

CC1(C)[C@@H]2CC[C@@]1(C)C(=O)C2
inactive: locus YAL013W, strain DEP1, stronger effect = lower value 0.962 | locus YAL021C, strain ccr4, stronger effect = lower value 0.97 | locus YAL026C, strain drs2, stronger effect = lower value 1.03 | locus YAL030W, strain snc1, stronger effect = lower value 1.02 | locus YBL061C, strain skt5, stronger effect = lower value 1.02 | locus YBR009C, strain hhf1, stronger effect = lower value 1.01 | locus YBR021W, strain FUR4, stronger effect = lower value 1 | locus YBR023C, strain chs3, stronger effect = lower value 1.01 | locus YBR171W, strain sec66, stronger effect = lower value 1.02 | locus YBR229C, strain ROT2, stronger effect = lower value 0.99 | locus YBR231C, strain swc5, stronger effect = lower value 1.01 | locus YBR279W, strain paf1, stronger effect = lower value 0.993 | locus YCL011C, strain gbp2, stronger effect = lower value 1 | locus YCL016C, strain dcc1, stronger effect = lower value 0.987 | locus YCL029C, strain bik1, stronger effect = lower value 1 | locus YCL061C, strain MRC1, stronger effect = lower value 1.02 | locus YCL069W, strain vba3, stronger effect = lower value 1.02 | locus YCR088W, strain abp1, stronger effect = lower value 1.01 | locus YDL005C, strain med2, stronger effect = lower value 1.01 | locus YDL035C, strain GPR1, stronger effect = lower value 1.01 | locus YDL040C, strain nat1, stronger effect = lower value 1 | locus YDL074C, strain BRE1, stronger effect = lower value 1.02 | locus YDL101C, strain DUN1, stronger effect = lower value 1 | locus YDL134C, strain PPH21, stronger effect = lower value 0.994 | locus YDL185W, strain tfp1, stronger effect = lower value 1 | locus YDL192W, strain arf1, stronger effect = lower value 1 | locus YDR001C, strain nth1, stronger effect = lower value 1.01 | locus YDR069C, strain doa4, stronger effect = lower value 1.02 | locus YDR101C, strain arx1, stronger effect = lower value 0.995 | locus YDR137W, strain rgp1, stronger effect = lower value 1.02 | locus YDR159W, strain sac3, stronger effect = lower value 1.06 | locus YDR162C, strain NBP2, stronger effect = lower value 1.01 | locus YDR195W, strain ref2 0.972 | locus YDR297W, strain sur2, stronger effect = lower value 1.02 | locus YDR318W, strain mcm21, stronger effect = lower value 0.996 | locus YDR334W, strain swr1, stronger effect = lower value 1.01 | locus YDR335W, strain msn5, stronger effect = lower value 0.993 | locus YDR388W, stronger effect = lower value 1.01 | locus YDR392W, strain spt3, stronger effect = lower value 0.902 | locus YDR502C, strain sam2, stronger effect = lower value 0.995 | locus YEL003W, strain gim4, stronger effect = lower value 1.01 | locus YEL037C, strain rad23, stronger effect = lower value 1 | locus YEL061C, strain CIN8 (second series), stronger effect = lower value 1 | locus YEL061C, strain CIN8, stronger effect = lower value 1 | locus YER015W, strain faa2, stronger effect = lower value 1.01 | locus YER016W, strain bim1, stronger effect = lower value 1.01 | locus YER110C, stronger effect = lower value 1.01 | locus YER111C, strain swi4, stronger effect = lower value 1.01 | locus YER155C, strain BEM2 (second series), stronger effect = lower value 1.02 | locus YER155C, strain BEM2, stronger effect = lower value 0.982 | locus YER167W, strain BCK2, stronger effect = lower value 0.992 | locus YFR010W, strain ubp6, stronger effect = lower value 1.02 | locus YGL078C, strain dbp3, stronger effect = lower value 0.996 | locus YGL086W, strain mad1, stronger effect = lower value 0.995 | locus YGL167C, strain pmr1, stronger effect = lower value 1.01 | locus YGL173C, strain kem1, stronger effect = lower value 1.03 | locus YGL227W, strain vid30, stronger effect = lower value 1.01 | locus YGL240W, strain doc1, stronger effect = lower value 1.01 | locus YGL248W, strain PDE1, stronger effect = lower value 0.99 | locus YGL253W, strain hxk2, stronger effect = lower value 1.02 | locus YGR078C, strain PAC10, stronger effect = lower value 1.01 | locus YGR135W, strain pre9, stronger effect = lower value 0.996 | locus YGR252W, strain gcn5, stronger effect = lower value 0.937 | locus YHR013C, strain ard1, stronger effect = lower value 0.991 | locus YHR027C, strain rpn1, stronger effect = lower value 1.02 | locus YHR030C, strain SLT2, stronger effect = lower value 1 and 1.03 | locus YHR079C, strain IRE1 (second series), stronger effect = lower value 0.997 | locus YHR079C, strain IRE1, stronger effect = lower value 1.05 | locus YHR094C, strain hxt1, stronger effect = lower value 1 | locus YHR129C, strain ARP1, stronger effect = lower value 1 | locus YHR142W, strain chs7, stronger effect = lower value 0.989 | locus YHR200W, strain rpn10, stronger effect = lower value 1 | locus YIL066C, strain RNR3, stronger effect = lower value 1.03 | locus YIL073C, strain SPO22, stronger effect = lower value 1.02 | locus YIL125W, strain kgd1, stronger effect = lower value 1 | locus YIR030C, strain dcg1, stronger effect = lower value 0.996 | locus YJL092W, strain hpr5, stronger effect = lower value 1.01 | locus YJL095W, strain BCK1 (second series), stronger effect = lower value 1.01 | locus YJL095W, strain BCK1, stronger effect = lower value 1.02 and 1.05 | locus YJL115W, strain asf1, stronger effect = lower value 1.01 | locus YJL129C, strain trk1, stronger effect = lower value 1.03 | locus YJL134W, strain LCB3, stronger effect = lower value 0.995 | locus YJL154C, strain vps35, stronger effect = lower value 1.01 | locus YJL164C, strain tpk1, stronger effect = lower value 0.98 | locus YJL166W, strain qcr8, stronger effect = lower value 1.03 | locus YJL168C, strain set2, stronger effect = lower value 1.01 | locus YJL187C, strain SWE1 (second series), stronger effect = lower value 1.01 | locus YJL187C, strain SWE1, stronger effect = lower value 1 | locus YJR043C, strain POL32, stronger effect = lower value 1.01 | locus YJR066W, strain TOR1, stronger effect = lower value 0.973 | locus YKL009W, strain mrt4, stronger effect = lower value 0.987 | locus YKL068W, stronger effect = lower value 0.992 | locus YKL085W, strain MDH1 (second series), stronger effect = lower value 1.01 | locus YKL085W, strain MDH1, stronger effect = lower value 1.01 | locus YKL160W, strain elf1, stronger effect = lower value 0.976 | locus YKR001C, strain vps1, stronger effect = lower value 0.992 | locus YKR026C, strain gcn3, stronger effect = lower value 1.01 | locus YKR091W, strain srl3, stronger effect = lower value 0.996 | locus YLL001W, strain dnm1, stronger effect = lower value 0.962 | locus YLL026W, stronger effect = lower value 1.01 | locus YLL041C, strain sdh2, stronger effect = lower value 1.01 | locus YLR027C, strain aat2, stronger effect = lower value 1.01 | locus YLR039C, strain RIC1, stronger effect = lower value 1.03 | locus YLR058C, strain SHM2, stronger effect = lower value 1 | locus YLR102C, strain apc9, stronger effect = lower value 0.992 | locus YLR113W, strain HOG1, stronger effect = lower value 1.05 | locus YLR221C, strain rsa3, stronger effect = lower value 1.05 | locus YLR258W, strain gsy2, stronger effect = lower value 0.986 | locus YLR262C, strain YPT6 (second series), stronger effect = lower value 1.01 | locus YLR262C, strain YPT6, stronger effect = lower value 1.05 | locus YLR268W, strain sec22, stronger effect = lower value 0.987 | locus YLR320W, strain mms22, stronger effect = lower value 1.04 | locus YLR330W, strain CHS5, stronger effect = lower value 0.996 | locus YLR342W, strain FKS1 (second series), stronger effect = lower value 1.02 | locus YLR342W, strain FKS1, stronger effect = lower value 1.01 | locus YLR357W, strain rsc2, stronger effect = lower value 0.993 | locus YLR370C, strain arc18, stronger effect = lower value 1.01 | locus YLR371W, strain rom2, stronger effect = lower value 1 | locus YLR384C, strain iki3, stronger effect = lower value 1.02 | locus YLR418C, strain cdc73, stronger effect = lower value 0.994 | locus YML016C, strain PPZ1, stronger effect = lower value 0.997 | locus YML032C, strain rad52, stronger effect = lower value 1 | locus YML120C, strain ndi1, stronger effect = lower value 0.981 | locus YML124C, strain tub3, stronger effect = lower value 1.01 | locus YMR058W, strain fet3, stronger effect = lower value 1.03 | locus YMR078C, strain ctf18, stronger effect = lower value 1.01 | locus YMR125W, strain sto1, stronger effect = lower value 0.987 | locus YMR129W, stronger effect = lower value 1 | locus YMR205C, strain PFK2, stronger effect = lower value 1 | locus YMR223W, strain ubp8, stronger effect = lower value 1 | locus YMR231W, strain pep5, stronger effect = lower value 1.01 | locus YMR307W, strain GAS1, stronger effect = lower value 0.98 | locus YNL067W, strain RPL9B, stronger effect = lower value 1 | locus YNL071W, strain lat1, stronger effect = lower value 1.01 | locus YNL183C, strain NPR1, stronger effect = lower value 0.985 | locus YNL209W, strain ssb2, stronger effect = lower value 0.991 | locus YNL233W, strain BNI4, stronger effect = lower value 1.01 | locus YNL248C, strain rpa49, stronger effect = lower value 1.04 | locus YNL250W, strain rad50, stronger effect = lower value 1.03 | locus YNL271C, strain bni1, stronger effect = lower value 1 | locus YNL298W, strain CLA4, stronger effect = lower value 0.99 | locus YNL307C, strain MCK1, stronger effect = lower value 0.997 | locus YNL322C, strain KRE1 (second series), stronger effect = lower value 1.01 | locus YNL322C, strain KRE1, stronger effect = lower value 0.985 | locus YNR049C, strain mso1, stronger effect = lower value 1.01 | locus YNR052C, strain pop2, stronger effect = lower value 0.999 | locus YOL012C, strain htz1 1.32 | locus YOL147C, strain pex11, stronger effect = lower value 1 | locus YOR001W, strain rrp6, stronger effect = lower value 1.07 | locus YOR061W, strain CKA2, stronger effect = lower value 1.01 | locus YOR069W, strain VPS5, stronger effect = lower value 1 | locus YOR070C, strain gyp1, stronger effect = lower value 1.03 | locus YOR080W, strain dia2, stronger effect = lower value 1.01 | locus YOR083W, strain WHI5, stronger effect = lower value 0.973 | locus YOR106W, strain vam3, stronger effect = lower value 0.991 | locus YOR136W, strain idh2, stronger effect = lower value 0.991 | locus YOR144C, strain elg1, stronger effect = lower value 0.996 | locus YOR184W, strain ser1, stronger effect = lower value 0.992 | locus YOR231W, strain MKK1, stronger effect = lower value 1.05 | locus YOR265W, strain rbl2, stronger effect = lower value 1 | locus YOR270C, strain vph1, stronger effect = lower value 1.06 | locus YOR290C, strain snf2, stronger effect = lower value 0.969 | locus YOR316C, strain cot1, stronger effect = lower value 0.999 | locus YPL051W, strain arl3, stronger effect = lower value 0.997 | locus YPL055C, strain LGE1, stronger effect = lower value 1 | locus YPL078C, strain atp4, stronger effect = lower value 0.966 | locus YPL106C, strain sse1, stronger effect = lower value 1.01 | locus YPL240C, strain hsp82, stronger effect = lower value 1.01 | locus YPL241C, strain CIN2, stronger effect = lower value 1 | locus YPL256C, strain CLN2, stronger effect = lower value 1.01 | locus YPR119W, strain clb2, stronger effect = lower value 0.998 | locus YPR141C, strain kar3, stronger effect = lower value 0.986 | locus YPR163C, strain tif3, stronger effect = lower value 0.999 | locus YPR167C, strain met16, stronger effect = lower value 1 | strain wtn01, stronger effect = lower value 0.987
